Measured values taken from PubChem BioAssay (NCI).
About 79,000 compounds went through this panel and 15% of them were active in at least one assay; those are over-represented in the sample as a whole. Activity calls are given as the source filed them. Rule as the data show it: active = growth inhibition above about 70%; inactive = the rest. Where a SMILES comes first, the peptide text is derived from it. [ ]: non-standard residue; d: D form. The star is where a group is joined. ξ: configuration not given here. NMeF = CN[C@@H](Cc1ccccc1)C(=O)O; dThr(3ξ) = CC(O)[C@@H](N)C(=O)O; dNMeL = CN[C@H](CC(C)C)C(=O)O; NMeV = CN[C@H](C(=O)O)C(C)C; ξNMeN = CNC(CC(N)=O)C(=O)O; NMeA = CN[C@@H](C)C(=O)O; ξNMeV = CNC(C(=O)O)C(C)C; Boc = CC(C)(C)OC(=O)*; OBn = c1ccc(CO*)cc1; ξLac = CC(O)C(=O)O

Assay: NCI Yeast Anticancer Drug Screen. Data for the mlh1 rad18 strain (AID 175)
Details: S. cerevisiae mlh1 rad18 strain growth inhibition; at 50.0 µM; stronger effect = higher value
Method in brief: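 Growth inhibition of the yeast strain was measured after compound exposure and expressed relative to vehicle-treated controls. The strain carries defined defects in DNA damage repair.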

Q: For CC(=O)OC(C)[C@@H](NC(=O)[C@@H](CC(C)C)N(C)C(=O)[C@@H]1CCCN1C(=O)C(C)O)C(=O)OCc1ccccc1 (stereo not given in full) (H-[ξLac]P[dNMeL][dThr(3ξ)](Ac)-OBn), which growth inhibition is on record?
A: -37.3% (inactive)

Q: With Cc1cccc(OC(=O)Oc2cccc(C)c2)c1 as the compound, how does the growth inhibition read?
A: 31.1% (inactive)

Q: Which growth inhibition does the source give for Cc1ccc(S(=O)(=O)NNC(=O)c2cccnc2)cc1 here?
A: 4.8% (inactive)

Q: For C/C(=N\N=C\N(C)S(=O)(=O)c1ccc(C)cc1)c1ccccc1, which growth inhibition is on record?
A: -2.7% (inactive)

Q: Which growth inhibition does the source give for CC(O)C(C)C(N)C(=O)O (stereo not given) here?
A: 18.4% (inactive)

Q: For CCOC(=O)C1CCCc2sc(N)c(C#N)c21 (stereo not given), which growth inhibition is on record?
A: 0.95% (inactive)

Q: For CC12CCC(CC1)C2(C)C, which growth inhibition is on record?
A: -1.6% (inactive)

Q: For CN(C)C(=S)SCC(=O)c1ccccc1, which growth inhibition is on record?
A: -10.6% (inactive)

Q: For CSc1cc(Cl)c(C)cc1S(=O)(=O)NC(=O)NNc1cccc(C(F)(F)F)n1, which growth inhibition is on record?
A: 24.6% (inactive)

Q: Which growth inhibition does the source give for O=C(OC1CCCC1OC(=O)c1ccccc1)c1ccccc1 (stereo not given) here?
A: 22.4% (inactive)

Q: Which growth inhibition does the source give for CNC(=O)c1cccc([N+](=O)[O-])c1 here?
A: 30.2% (inactive)

Q: With S=C1CNC(=S)CN1 as the compound, how does the growth inhibition read?
A: -22.9% (inactive)

Q: Which growth inhibition does the source give for [O-]/[N+](=C\c1cccc(O)c1)c1ccccc1 here?
A: 15% (inactive)

Q: For CCCc1cc(=O)oc2c3c(c4c(c12)OC(C)(C)C=C4)O[C@H](C)[C@@H](C)C3O (stereo not given in full), which growth inhibition is on record?
A: -3.4% (inactive)

Q: With O=[N+]([O-])c1ccc(N/N=C2/CC(c3ccccc3)C(c3ccccc3)=C2Cl)c([N+](=O)[O-])c1 (stereo not given) as the compound, how does the growth inhibition read?
A: 15.7% (inactive)

Q: With COc1nc(NC2OC(COC(C)=O)C(OC(C)=O)C(OC(C)=O)C2OC(C)=O)c(-c2csc(N)n2)c(=O)n1C (stereo not given) as the compound, how does the growth inhibition read?
A: -4.55% (inactive)

Q: For O=c1[nH]cnc2nn(C3OC(CO)C(O)C3O)nc12 (stereo not given), which growth inhibition is on record?
A: 23.6% (inactive)

Q: With Cn1c(=O)c2c(ncn2CCSCC2=NS(=O)(=O)c3cc(S(N)(=O)=O)c(C(F)(F)F)cc3N2)n(C)c1=O as the compound, how does the growth inhibition read?
A: 4.95% (inactive)

Q: For CC(C)CNC(=O)c1ccccc1, which growth inhibition is on record?
A: -4.65% (inactive)

Q: With CCOc1c(N=Nc2ccc([N+](=O)[O-])cc2)c(C)nn1C(N)=S as the compound, how does the growth inhibition read?
A: 15.9% (inactive)

Q: With Clc1ccc(-c2nnc(-c3ccc4ccccc4c3)o2)cc1Cl as the compound, how does the growth inhibition read?
A: -6.2% (inactive)

Q: With O=C(O)C1C2CCC3C(C(=O)O)C3C21 (stereo not given) as the compound, how does the growth inhibition read?
A: -0.8% (inactive)

Q: With c1ccc(C2CCN3c4ccc5ccccc5c4NCC23)cc1 (stereo not given) as the compound, how does the growth inhibition read?
A: 67.3% (inactive)

Q: With CCOC(=O)/C=C(/C)N(CC)CC as the compound, how does the growth inhibition read?
A: 19.9% (inactive)

Q: For CCCCCCCCCCCCOC1C(COCCN2CCCCC2)OC2OC(C)(C)OC21 (stereo not given), which growth inhibition is on record?
A: 90.2% (active)

Q: With CC1NC(=O)CC(c2ccccc2)N(N=O)C1c1ccccc1 (stereo not given) as the compound, how does the growth inhibition read?
A: 8.65% (inactive)

Q: Which growth inhibition does the source give for CCCCCC(=O)NC1CCCCC1 here?
A: 15.5% (inactive)

Q: With O=C(Cl)c1cccc2c([N+](=O)[O-])cccc12 as the compound, how does the growth inhibition read?
A: 11.8% (inactive)

Q: For Nc1cccc(CCc2nc(N)nc(N)c2-c2ccc(Cl)cc2)c1, which growth inhibition is on record?
A: -14.3% (inactive)

Q: With CCCCCC(=O)OCC(Br)CBr (stereo not given) as the compound, how does the growth inhibition read?
A: 1.1% (inactive)

Q: For O=c1[nH]ncc2ccc([N+](=O)[O-])cc12, which growth inhibition is on record?
A: -6.8% (inactive)

Q: With CCC1(CC)C(=O)C(CC)(CC)C1=O as the compound, how does the growth inhibition read?
A: 6.55% (inactive)

Q: With O=C(Nc1nnc(C(F)(F)F)s1)c1c(F)cccc1F as the compound, how does the growth inhibition read?
A: 30.1% (inactive)

Q: With NC12CCC(CC1)C2 as the compound, how does the growth inhibition read?
A: -4.8% (inactive)

Q: With N#Cc1c(N)[nH]c(=S)c(C#N)c1-c1ccccc1 as the compound, how does the growth inhibition read?
A: 35.1% (inactive)

Q: For CC(=O)c1cccc(NC(=O)OCC2CC3C=CC2C3)c1 (stereo not given), which growth inhibition is on record?
A: 52.3% (inactive)

Q: With C=CCNC(=S)Nc1ccccc1 as the compound, how does the growth inhibition read?
A: -11.9% (inactive)

Q: With Clc1ccc(-c2cc(-c3cc(-c4ccc(Cl)cc4Cl)n[nH]3)[nH]n2)c(Cl)c1 as the compound, how does the growth inhibition read?
A: 8.55% (inactive)

Q: With COC(=O)[C@H](C)N(C)C(=O)C(CC(N)=O)N(C)C(=O)[C@H](Cc1ccccc1)N(C)C(=O)[C@@H]1CCCN1C(=O)[C@H](C(C)C)N(C)C(=O)C(C(C)C)N(C)C(=O)[C@@H](NC(=O)OC(C)(C)C)C(C)C (stereo not given in full) (Boc-V[ξNMeV][NMeV]P[NMeF][ξNMeN][NMeA]-OMe) as the compound, how does the growth inhibition read?
A: -5.4% (inactive)

Q: For Cc1cc(C2(O)CCCc3ccccc32)[n+]([O-])cc1C (stereo not given), which growth inhibition is on record?
A: 2.75% (inactive)
